# High-throughput results: PubChem, The Scripps Research Institute Molecular Screening Center
# FBW7 activator – activators of human E3 ligase FBW7 | AlphaScreen FBW7–phospho-cyclin E peptide binding, activator screen | normalized activity (activation), % at 26.1 µM | actives 0.13% (n = 650,000) | AID 1259310; in the data active = normalized activity above about 1.9%;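 note: purified mutant Fbw7 with reduced substrate affinity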
# GPR151 activ – human GPR151 activation; Q8TDV0; PathHunter beta-arrestin GPR151 cells, luminescence; activation, % at 11.2 µM; actives 1% (n = 650,000); in the data active = activation above about 4.9%
# MITF inh – blocks human microphthalmia-associated transcription factor | O75030 | AlphaScreen MITF homodimerization, bead proximity signal | inhibition, % at 2.6 µM | actives 0.91% (n = 650,000); in the data active = inhibition above about 50%
# Target sequence (O75030 whole entry, looked up): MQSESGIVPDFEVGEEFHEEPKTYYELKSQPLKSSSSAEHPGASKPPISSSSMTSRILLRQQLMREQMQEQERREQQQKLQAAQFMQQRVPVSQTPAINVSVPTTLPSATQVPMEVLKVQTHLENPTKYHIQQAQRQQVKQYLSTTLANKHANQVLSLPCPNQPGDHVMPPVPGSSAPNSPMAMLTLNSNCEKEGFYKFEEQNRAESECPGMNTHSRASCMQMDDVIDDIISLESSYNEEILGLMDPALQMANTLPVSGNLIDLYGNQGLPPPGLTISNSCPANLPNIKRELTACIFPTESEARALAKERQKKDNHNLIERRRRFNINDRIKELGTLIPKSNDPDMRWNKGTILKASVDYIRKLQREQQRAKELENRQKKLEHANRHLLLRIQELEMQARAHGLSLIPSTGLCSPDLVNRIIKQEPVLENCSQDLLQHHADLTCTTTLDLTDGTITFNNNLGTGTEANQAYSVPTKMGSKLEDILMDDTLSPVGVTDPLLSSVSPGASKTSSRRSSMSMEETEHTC
# TEAD-YAP inh – TEAD-YAP interaction inhibition; HEK-TIYL cells, TEAD-Gal4/YAP UAS-luciferase luminescence; actives 1.4% (n = 640,000); inhibition, % at 9.12 µM; AID 1259422; in the data active = inhibition above about 32%
# GPR151 confirm – human GPR151 activation, confirmation screen; 6,700 tested, under 10 active; activation, % at 11.2 µM; GPR151 PathHunter beta-arrestin cells, luminescence, 90 min; % of EA-reagent control over plate median; shares compounds with GPR151 activ;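 active = mean percent activation across replicates above the confirmation screen cutoff of 4.91%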
# GPR119 counter – activates human GPR119 in a GPR151 counter-screen; shares compounds with GPR151 activ; GPR119 PathHunter beta-arrestin cells, luminescence, 90 min; 0 = compound-well median, 100 = enzyme-acceptor control; activation, % at 11.2 µM; actives 0.3% (n = 6,700);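 active = mean percent activation in the counterscreen above 29.09%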;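 note: counterscreen on off-target GPR119 to flag nonselective hits from the GPR151 activator screen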
# Hits are given with their value; . = inactive; / = not tested or not shown. In the library only some 3.5% were active in any assay of this set; here they are far more common.
SMILES,FBW7 activator,GPR151 activ,MITF inh,TEAD-YAP inh,GPR151 confirm,GPR119 counter
Cc1cccc(N2CCN(C(=O)c3cccnc3SCc3ccccc3Cl)CC2C)c1 (centres undefined),.,6.8,.,.,.,.
Cc1csc(NC(=O)C(NS(=O)(=O)c2cccc3nsnc23)C(C)C)n1 (centres undefined),.,.,.,.,/,/
O=C1CC(c2ccc(Cl)cc2)CC2=C1C(c1cc3c(cc1Br)OCO3)Nc1ccccc1N2 (centres undefined),.,9.0,.,.,.,.
O=C(CSc1nc2ccsc2c(=O)n1Cc1ccccc1)NCCC1=CCCCC1,.,8.7,.,.,.,.
COc1ccc(N2C(N)=C(C#N)C(c3ccccc3)C3=C2CC(C)(C)CC3=O)cc1 (centres undefined),.,.,.,.,/,/
CCCc1ccc(CC(=O)N2CCOCC2)cc1,.,.,.,.,/,/
Cc1ccc(N=C(NN)c2ccc3ccccc3n2)c(C)c1,.,.,.,.,/,/
CCNC(=O)/C(=C/c1cccc([N+](=O)[O-])c1)NC(=O)c1ccc(C)cc1,.,5.9,.,.,.,.
COc1ccccc1C(=O)Nc1ccc(S(=O)(=O)NCc2ccccc2)cc1,.,.,.,.,/,/
CCCNC(=O)C(=O)NCCc1ccc(OC)c(OC)c1,.,6.2,.,.,.,.
C/C(CCc1ccccc1)=N/Nc1ccc([N+](=O)[O-])cc1,.,8.0,.,.,.,.
c1ccc(CN2CCC(=NNc3nc4ccccc4[nH]3)CC2)cc1,.,.,.,.,/,/
CC(=O)N1c2ccc(S(=O)(=O)N3CCCC3C(=O)Nc3cccc(C)n3)cc2CC1C (centres undefined),.,.,.,.,/,/
CN(CC(=O)N1CCC(Cc2ccccc2)CC1)S(=O)(=O)c1ccc2ccccc2c1,.,5.7,.,.,.,.
COc1ccc(-n2c(-c3ccccc3)cn3c4c(=O)n(C)c(=O)n(C)c4nc23)cc1OC,.,.,.,.,/,/
Cc1ccc(NC(=O)COc2ccc(C(C)C)cc2)cc1,.,6.4,.,.,.,.
O=C(CSc1nc2ccccc2c(=O)n1CCC1=CCCCC1)NCCc1ccccc1,.,6.4,.,.,.,.
Cc1c(C#N)c2nc3c(c(-c4ccccc4)c2n1-c1ccccc1)CCCC3,.,6.1,.,.,.,.
O=C1CCCCc2sccc2N1,.,6.4,.,.,.,.
O=C1C(Cl)=C(NCCO)C(=O)N1c1ccc(Cl)cc1,.,5.1,.,.,.,.
CC(=O)Nc1ccc(NS(=O)(=O)c2cc(C(C)(C)C)cc(C)c2C)cc1,.,6.4,.,.,.,.
c1ccc2c(c1)sc1nnc(SCc3cn4cccnc4n3)n12,.,5.0,.,.,.,.
CC(=O)N1CCc2cc(Br)cc(S(=O)(=O)Nc3noc4ccccc34)c21,.,19.0,.,.,.,.
COc1ccccc1C(=O)N/C(=C\c1ccc2c(c1)OCO2)C(=O)N1CCOCC1,.,.,.,.,/,/
CC(C)n1cnc2c(NCCO)nc(Nc3ccc(-n4ccnc4)cc3)nc21,.,5.4,.,.,.,.
SMILES,FBW7 activator,GPR151 activ,MITF inh,TEAD-YAP inh,GPR151 confirm,GPR119 counter
CCOc1cc(CN2CCCC2)ccc1OC,.,.,.,.,/,/
Fc1ccc(NC2=NCCCCC2)c(F)c1F,.,.,.,.,/,/
Cc1ccc(NC(=O)c2cnn(-c3ccccc3)c2NC(=O)c2ccc(Cl)cc2)cc1,.,5.6,.,.,.,.
CCOC(=O)C1(CC2CCCCO2)CCN(CCCSC)CC1 (centres undefined),.,6.6,.,.,.,.
COc1ccc(-n2c(=S)[nH]c3cc(C(=O)N4CCN(C)CC4)ccc3c2=O)cc1OC,.,.,.,.,/,/
COc1ccccc1OCC(=O)NC1CCCCCC1,.,.,.,.,/,/
C(=N\N1CCN(Cc2cccc3ccccc23)CC1)/c1ccncc1,.,.,.,.,/,/
COC(=O)c1ccc(/C=C/C(=O)c2ccc(OC)c(OC)c2)cc1,.,.,.,.,/,/
O=C(Nc1nnc(-c2ccc(Br)cc2)s1)c1ccccc1F,.,.,.,.,/,/
COc1cccc(-n2c(SCC(=O)Nc3nc(C)cs3)nnc2-c2ccoc2C)c1,.,.,.,.,/,/
COc1ccccc1-c1nnc(NC(=O)CSC2=NCCS2)s1,.,5.6,.,.,.,.
CCc1ccc(NC(=O)CCc2ccc(CC)o2)cc1,.,8.5,.,.,.,.
CC1Oc2ccccc2N(CC(=O)NC(C)(C)C)C1=O (centres undefined),.,.,.,.,/,/
CC(=O)Nc1ccc(-c2csc(Nc3ccc([N+](=O)[O-])cc3)n2)cc1,.,.,.,.,/,/
Cc1ccccc1OCC(=O)Nc1ccc(C(=O)OCC(C)C)cc1,.,.,.,.,/,/
Cc1ccc2c(c1)-c1c(cnn1CC(=O)Nc1nc3ccccc3s1)CO2,.,.,.,.,/,/
COC(=O)C1=C(C(=O)OC)[C@@H]2N(C)c3ccc(OC)cc3[C@@]23C[C@@H](C(=O)OC)N(C(=O)c2ccco2)C3=N1,.,6.1,.,/,.,.
Cc1cccc(C)c1NC(=O)CSc1ncn[nH]1,.,.,.,.,/,/
O=C(NCCCN1CCN(c2ccc(Cl)cc2)CC1)Nc1ccccc1,.,6.6,.,.,.,.
O=C(O)CCCC(=O)Nc1cc(Cl)ccc1O,.,.,.,.,/,/
CC1CCN(S(=O)(=O)c2coc(C(N)=O)c2)CC1,.,10,.,.,.,.
COC(=O)CN(c1ccc(Cl)cc1Cl)S(C)(=O)=O,.,7.3,.,.,.,.
CCOCCc1nnc(NC(=O)c2sc3ccccc3c2Cl)s1,.,.,.,.,/,/
CS(=O)(=O)N(Cc1ccccc1Cl)c1ccc(C(=O)N2CCCC2)cc1,.,9.2,.,.,.,.
O=[N+]([O-])c1ccc(CN2CCC(N3CCCCCC3)CC2)cc1,.,.,.,.,/,/
SMILES,FBW7 activator,GPR151 activ,MITF inh,TEAD-YAP inh,GPR151 confirm,GPR119 counter
O=C1c2c(O)cc(O)cc2O[C@H](c2ccc(O)c(O)c2)[C@H]1O,.,.,.,.,/,/
O=C1c2ccccc2C(=O)N1CCOc1ccc(Br)cn1,.,6.0,.,.,.,.
COc1ccccc1N1CCN(CCN2CCN(C)CC2)CC1,.,13,.,.,.,.
CC1Cc2ccccc2N1S(=O)(=O)c1ccc2[nH]c(=O)c(=O)[nH]c2c1 (centres undefined),.,.,.,.,/,/
COC(=O)c1ccc(NC(=O)C2CC(=O)N(Cc3ccc4c(c3)OCO4)C(=Nc3cccc(C(F)(F)F)c3)S2)cc1 (centres undefined),.,6.4,.,.,.,.
NC(=O)C1CCN(C(=O)c2ccc3nc(N4CCCCC4)sc3c2)CC1,.,12.2,.,.,.,.
O=C1NC(=O)c2cc(NC(=O)C3CC3)ccc21,.,5.2,.,.,.,.
COc1ccc(-c2cc(C(=O)N3CCCCC3C)[nH]n2)cc1 (centres undefined),.,5.3,.,.,.,.
Cc1ccc(N2C(=O)N(CC(=O)Nc3ccccc3C(F)(F)F)C(=O)C2C)cc1 (centres undefined),.,.,.,.,/,/
